From PubChem BioAssay (NCI)
Where “and” joins values, the source holds several entries; their conditions need not be identical. Identical values can stand only once. The panel holds about 83,000 compounds, 20% with a hit somewhere; the sample as a whole holds those more often.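 Single-dose data. Exposure time 48 hours. Values below 10 considered active.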 Calls of active or inactive are those of the source.

test system: MDA-MB-468 breast; test: NCI-60 one-dose screen, 48 h (100 = growth as untreated, 0 = no growth, -100 = all killed); conditions: 10 µM unless noted

SMILES	growth
C=C1C[C@@]2(C)C(CC[C@]3(C)C2CC=C2C4CC(C)(C)C[C@@H](OC(=O)/C(C)=C\C)[C@]4(C(=O)O)CC[C@]23C)C(C)(C)C1=O (some centres undefined)	-23.9% (active)
C#CCNC(=O)[C@H](Cc1ccccc1)NC(=O)[C@]12CC[C@@H](C(=C)C)[C@@H]1[C@H]1CC[C@@H]3[C@@]4(C)CCC(=O)C(C)(C)[C@@H]4CC[C@@]3(C)[C@]1(C)CC2	63.7% (inactive)
Cc1cc(O)cc(O)c1N=NC1=NCCS1	109% (inactive)
N#Cc1c(-c2ccccc2)nc2c(c(-c3ccccc3)nn2-c2ccccc2)c1-c1ccc(O)cc1	38.3% (inactive)
CN(C)CCN1C(=O)c2cccc3c(N)ccc(c23)C1=O	38.7% (inactive)
CCn1cc(-c2cc(-c3ccc(Cl)cc3)nc(N)n2)c(-c2ccc(Br)cc2)n1	72.7% (inactive)
Nc1n[nH]c(-c2cc(Cl)ccc2O)c1-c1ccccc1	83.5% (inactive)
O=C(Cn1ccc(=O)[nH]c1=O)c1ccc([N+](=O)[O-])o1	44.4% (inactive)
O=C1C=C(C(O)c2ccc(O)cc2)C(=O)c2ccccc21 (centres undefined)	111% (inactive)
COc1cc(NC(=O)CCSc2nc3ccccc3c(=O)n2Cc2ccccc2)cc(OC)c1OC	93.3% (inactive)
O=C1COCCN1c1ccc(NCc2cn(Cc3cccc4ccccc34)c3ccccc23)cc1	-24.8% (active)
COc1cc(C(=O)n2nc(-c3cc(OC)c(OC)c(OC)c3)nc2N)cc(OC)c1OC	101% (inactive)
CO[C@H]1C[C@@H]2CC[C@@H](C)[C@@](O)(O2)C(=O)C(=O)N2CCCC[C@H]2C(=O)O[C@H]([C@H](C)C[C@@H]2CC[C@@H](OC(=O)C(C)(CO)CO)[C@H](OC)C2)CC(=O)[C@H](C)/C=C(\C)[C@@H](O)[C@@H](OC)C(=O)[C@H](C)C[C@H](C)\C=C/C=C/C=C/1C	0.224% (active)
O=C(Nc1ncc(Cc2ccccc2)s1)c1ccc2c(c1)OCCO2	28.2% (inactive)
CS(=O)(=O)c1ccc(C(=O)N/N=C/c2ccccc2O)cc1	64.7% (inactive)
COc1ccc2nc(-c3ccc(OC)c(OC)c3)cc(-c3nnc(SCC(=O)Nc4ccc(C(C)=O)cc4)o3)c2c1	103% (inactive)
O=C(O)CCCc1ccccc1	109% (inactive)

SMILES	growth
O=[N+]([O-])c1cc(Cl)cc(Cl)c1O	104% (inactive)
COc1cc(-c2cc(-c3ccc(Nc4ccnc5cc(Cl)ccc45)cc3)nc(N3CCOCC3)n2)cc(OC)c1OC	-43.9% (active)
Cc1cc(C(N)=O)cc(C)c1C(=O)OCCCl	115% (inactive)
O=C(CCN1CCCC1)c1ccc([N+](=O)[O-])cc1	85.3% (inactive)
O=C1c2c(Cl)c(Cl)c(Cl)c(Cl)c2C(=O)C2(Cl)CC=CCC12Cl (centres undefined)	-77.2% (active)
O=[N+]([O-])c1ccc(Sc2cccc[n+]2[O-])c2nonc12	49.3% (inactive)
C=C(CN1CC=CCC1)[C@@H]1CC[C@]2(C(=O)OC)CC[C@]3(C)[C@H](CC[C@@H]4[C@@]5(C)CC[C@H](OC(C)=O)C(C)(C)[C@@H]5CC[C@]43C)[C@@H]12	55.6% (inactive)
CCOc1ccc2cc(-c3nn(CC4CCNCC4)c4ncnc(N)c34)ccc2c1	93.3% (inactive) and 40.5% (inactive)
Cn1c(=O)c(F)c(Nc2ccc(I)cc2F)c2c(=O)n(C[C@@H](O)CO)cnc21	77.9% (inactive)
COC(=O)/C(CCC=C(C)C)=C1\[C@@H](OC(C)=O)C[C@@]2(C)[C@H]1C[C@@H](O)[C@H]1[C@@]3(C)CC[C@H](NCCCNCCCCNCCCN)[C@@H](C)[C@@H]3CC[C@@]12C	78.5% (inactive)
CC(C)Cc1ccc(C(C)C(=O)NCc2ccc(Cn3c(=O)sn(CCCI)c3=O)cc2)cc1 (centres undefined)	64.3% (inactive) and -91.8% (active)
Cc1ccc(NC(=O)c2cc3ccccc3cc2O)c(C)c1	87.6% (inactive)
COc1ccc(-c2nc3ccc(Cc4ccc5nc(-c6ccc(OC)cc6)[nH]c5c4)cc3[nH]2)cc1	-20.2% (active)
N=C(N)c1ccc(-c2ccc(-c3cccs3)s2)cc1F	-77.4% (active)
CN(C)c1ccc(C(=O)OCCCCCCl)cc1	95.3% (inactive)
O=C1/C=C/[C@@H](O)[C@@H]2C[C@@H](O)C[C@H]2/C=C/CCCCO1	-36.1% (active)
CS(=O)(=O)c1ccc(-n2nc(-c3ccc(Br)cc3)c3ccccc3c2=O)cc1	100% (inactive)
